FBW7 act = human FBW7 E3 ligase activation, primary screen | AlphaScreen FBW7–phospho-cyclin E peptide binding, activator screen | normalized activity (activation), % at 26.1 µM | actives 0.13% (n = 650,000) | AID 1259310; in the data active = normalized activity above about 1.9%;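 note: purified mutant Fbw7 with reduced substrate affinity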
GPR151 activ = human GPR151 activation | activation, % at 11.2 µM | actives 1% (n = 650,000) | Q8TDV0 | AID 1508602 | PathHunter beta-arrestin GPR151 cells, luminescence; in the data active = activation above about 4.9%;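 note: 0% = median of compound wells and 100% = cells with positive control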
MITF primary = inhibitors of human MITF; O75030; AID 1259374; inhibition, % at 2.6 µM; actives 0.91% (n = 650,000); AlphaScreen MITF homodimerization, bead proximity signal; in the data active = inhibition above about 50%;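 note: 0% = vehicle wells with protein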
TEAD-YAP inh = TEAD-YAP interaction inhibition. actives 1.4% (n = 640,000). HEK-TIYL cells, TEAD-Gal4/YAP UAS-luciferase luminescence. inhibition, % at 9.12 µM; in the data active = inhibition above about 32%;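 note: 0% = median of test compound wells and 100% = reference inhibitor wells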
GPR151 confirm = confirmation of human GPR151 activators. shares compounds with GPR151 activ. GPR151 PathHunter beta-arrestin cells, luminescence, 90 min; % of EA-reagent control over plate median. activation, % at 11.2 µM. 6,700 tested, under 10 active;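 active = mean percent activation across replicates above the confirmation screen cutoff of 4.91%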
GPR119 ag = counter-screen for GPR151 activators: effect on human GPR119 | shares compounds with GPR151 activ | GPR119 PathHunter beta-arrestin cells, luminescence, 90 min; 0 = compound-well median, 100 = enzyme-acceptor control | activation, % at 11.2 µM | actives 0.3% (n = 6,700) | AID 1508611;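 active = mean percent activation in the counterscreen above 29.09%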;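 note: counterscreen on off-target GPR119 to flag nonselective hits from the GPR151 activator screen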
Target sequence (Q8TDV5 whole entry, looked up): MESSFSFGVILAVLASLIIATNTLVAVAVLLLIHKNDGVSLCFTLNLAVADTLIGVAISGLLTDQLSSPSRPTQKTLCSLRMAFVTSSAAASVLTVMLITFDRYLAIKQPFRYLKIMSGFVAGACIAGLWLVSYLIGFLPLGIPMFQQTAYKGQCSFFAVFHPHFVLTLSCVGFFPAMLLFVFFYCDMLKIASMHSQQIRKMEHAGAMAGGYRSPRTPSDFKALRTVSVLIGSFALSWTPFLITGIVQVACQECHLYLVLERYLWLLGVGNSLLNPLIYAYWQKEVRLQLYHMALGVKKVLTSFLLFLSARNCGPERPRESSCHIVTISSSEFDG
An asterisk follows results filed as active; / = no result given; ! = repeats disagree. A selection: hits, their analogues and other compounds. The true share with any hit is near 3.5%.

SMILES | FBW7 act | GPR151 activ | MITF primary | TEAD-YAP inh | GPR151 confirm | GPR119 ag
CCOC(=O)C1=C(C)N=c2s/c(=C\c3cccc(OCc4ccc(Cl)cc4)c3)c(=O)n2C1c1ccc(OC)cc1 (configuration not stated) | 0 | -2 | 9 | -8 | / | /
CCOc1ccc(N=Cc2c(O)n(CC)c(=S)[nH]c2=O)cc1 | 0 | 6.0* | -4 | 0 | 0 | -2
CCOCCOC(=O)c1ccc(NC(=O)COc2ccc(OC)cc2)cc1 | -1 | 0 | 3 | 9 | / | /
CC1CCN(c2nc(Cl)nc(NC(C)(C)C)n2)CC1 | 1 | 0 | 20 | -9 | / | /
CCC(=O)Oc1cc2c(C(=O)OC(C)C)c(C)oc2cc1Br | 0 | 8.2* | -6 | -44 | 1 | 17
COc1ccccc1N/C(N)=N/c1nc(C(F)(F)F)cc(=O)[nH]1 | 0 | 5.1* | -9 | 7 | -1 | -8
CCOc1ccc(-c2nc(NC(C)=O)c3c(=O)oc4c(OC)cccc4c3n2)cc1 | 0 | 9.2* | 0 | 8 | 1 | 12
O=C(NC(=S)NC1CCS(=O)(=O)C1)c1ccccc1Br (configuration not stated) | 0 | -1 | -7 | 6 | / | /
O=C1CCCN1CCCNc1nc(NCCN2CCOCC2)c2ncn(CCN3CCCC3=O)c2n1 | 0 | 6.4* | 2 | -9 | 0 | -11
CCCCN(CCNC(=O)c1ccc2c(=O)n3c(nc2c1)CCCCC3)Cc1ccco1 | 0 | 0 | -4 | -4 | / | /
CNC(=O)/C(=C\c1ccccc1)NC(=O)c1ccccc1 | 0 | 0 | 8 | -10 | / | /
O=S(=O)(CCOc1ccccc1)Nc1ccc2c(c1)Cc1ccccc1-2 | 0 | 2 | 7 | -10 | / | /
O=C(/C=C/c1c(F)cccc1Cl)NCc1ccncc1 | 0 | 7.2* | -3 | -2 | -1 | -16
O=C(Oc1ccc2c(-c3cc4ccccc4oc3=O)cc(=O)oc2c1)C1CC1 | 0 | 9.2* | -2 | 8 | 0 | 1
COc1ccc(Cl)cc1NC(=O)c1cnn2c1NC(c1ccc(OC)c(OC)c1)CC2C(F)(F)F (configuration not stated) | 0 | 8.6* | 3 | -18 | 1 | 9
O=C(Nc1ccc2[nH]ncc2c1)[C@@H]1CCCN1C(=O)C(O)c1ccc(Cl)cc1 (some centres not stated) | 0 | 5.2*! | 10 | 0 | 0 | 5
CSc1cccc(N=CC2=C(O)CC(C)(C)CC2=O)c1 | 0 | 7.1* | -11 | 3 | -1 | -4
CCCCC[C@H](O)/C=C/[C@H]1C=CC(=O)[C@@H]1CCCCCCC(=O)O | / | 3 | -12 | / | / | /
Cc1ccc(C)c(OCC(=O)N/N=C\c2ccccc2F)c1 | 0 | 0 | -8 | -10 | / | /
O=C(CN1C(=O)S/C(=C\c2cccs2)C1=O)N1CCCC1 | 0 | 5.5* | 14 | -3 | 0 | 3
C=CCNC(=O)C(=O)NCC1OCCCN1S(=O)(=O)c1ccc(F)cc1C (configuration not stated) | 0 | 7.3* | 0 | -3 | 0 | -6
O=C(Cc1cccc2ccccc12)NCC(=O)Nc1ccc(N2CCOCC2)cc1 | 0 | -2 | -21 | -11 | / | /
Cc1c(C(=O)Nc2cc(Sc3ccc(F)cc3)cc([N+](=O)[O-])c2)sc2ncn(Cc3ccccc3F)c(=O)c12 | 0 | 5.1* | 19 | 5 | 2 | 12
CCOC(=O)c1ccc(-n2c(O)c(C=Nc3ccc(O)cc3)c3ccccc3c2=O)cc1 | 0 | 0 | 20 | 13 | / | /
CC(=O)N1CCN(Cc2ccccc2)CC1C(=O)NCc1ccccc1 (configuration not stated) | 0 | 5.5* | 5 | -2 | 1 | -7
SMILES | FBW7 act | GPR151 activ | MITF primary | TEAD-YAP inh | GPR151 confirm | GPR119 ag
CCOC(=O)C1C(=O)NC(SCC(=O)Nc2ccc(Br)cc2)=C(C#N)C1c1ccccc1OCC (configuration not stated) | 0 | 8.5* | -11 | -6 | 0 | 11
Cc1c(Cl)cccc1N1C(N)=C(C#N)C(c2ccc(Cl)cc2)C2=C1CCCC2=O (configuration not stated) | 0 | 1 | 8 | 11 | / | /
CCOc1ccccc1-n1c(N)c(C(=O)Nc2ccccc2F)sc1=S | 0 | 0 | 0 | -10 | / | /
Cc1ccc(S(=O)(=O)n2c(SCC(=O)c3ccc(Cl)cc3)nc3ccccc32)cc1 | 0 | -2 | -6 | -8 | / | /
C=CCN1C(=O)/C(=C/c2ccc(Cl)cc2)C(=O)NC1=S | 0 | 16* | 5 | 0 | -1 | -12
CCCCC1=CC2=C(c3ccco3)C(=O)C(C)(OC(=O)c3ccc(OC)cc3)C(=O)C2=CO1 (configuration not stated) | 0 | -1 | 21 | / | / | /
Cc1nc2ccc(N3C(=O)c4c(Cl)c(Cl)c(Cl)c(Cl)c4C3=O)cc2[nH]1 | 0 | 1 | 4 | -24 | / | /
COC(=O)C1=CN(c2ccc(C(=O)OC)cc2)C=C(C(=O)OC)C1c1cccs1 | 0 | 1 | 14 | -3 | / | /
COCCNc1nc(-c2ccc(OC)c(OC)c2)no1 | 0 | 8.4* | -5 | 1 | 0 | 3
COc1ccccc1-n1c(SCC(=O)Nc2nc(C)cs2)nnc1-c1ccccn1 | 0 | -1 | -3 | 23 | / | /
COC(=O)c1nnn(-c2nonc2N)c1C(=O)OC | -1 | 6.0* | 2 | 0 | -1 | -8
O=C1c2ccccc2NC2(C(=O)N(Cc3cccc4ccccc34)c3ccccc32)N1c1ccccc1 (configuration not stated) | 0 | 7.0* | 4 | 25 | -1 | -2
COc1cc2nc(Nc3nc4ccccc4n3C)nc(Nc3cc(OC)c(OC)c(OC)c3)c2cc1OC | 0 | 2 | -9 | 28 | / | /
COc1cc(/C=C/C(=O)c2ccc(C)cc2)cc(OC)c1O | 0 | 1 | 7 | 0 | / | /
CCOC(=O)c1ccc(NC(=S)Nc2ccsc2C(=O)OC)cc1 | 0 | 5.7* | -2 | -11 | 0 | -14
O=C(CSc1ncc(-c2ccc([N+](=O)[O-])cc2)[nH]1)N1CCCCC1 | 0 | 0 | 14 | -26 | / | /
Cc1nn(-c2ccccc2)c(C)c1N1CCN(C(=O)c2cc3ccccc3oc2=O)CC1 | 0 | 0 | 13 | 1 | / | /
Cc1ccc2nsnc2c1NC(=O)CC(C)C | 0 | 1 | -2 | -3 | / | /
COc1ccc(C=O)cc1CSc1ccccn1 | 0 | 5.3* | 9 | 12 | -1 | -6
CN(C)S(=O)(=O)c1ccc(NC(=O)/C=C/c2ccco2)cc1 | 0 | 8.3* | 7 | -23 | 1 | 4
COc1cc(/C=c2\sc3nc(-c4ccncc4)nn3c2=O)ccc1OC(C)=O | 0 | 4.9* | 7 | -3 | 2 | -1
N#C/C(=C\c1ccc(Br)c([N+](=O)[O-])c1)c1nn(-c2ccccc2)c(N)c1C#N | 0 | 4.9* | 7 | 7 | 0 | 6
COc1ccccc1C(=O)Nc1ccccc1-c1nnn(CC(=O)NCc2ccco2)n1 | 0 | 5.3* | 3 | 10 | 0 | -6
COC(=O)CN(c1cc(C)ccc1OC)S(C)(=O)=O | 1 | -1 | 8 | 3 | / | /
CN1C(=O)CCC12CCN(Cc1c[nH]c3ccccc13)CC2 | 0 | 8.1* | 15 | -7 | 0 | -1

Screens: PubChem BioAssay, The Scripps Research Institute Molecular Screening Center
